Consider 14 molecules from PubChem BioAssay (NCI).

Test systems include SR leukemia; RPMI-8226 leukemia; OVCAR-8 ovarian; OVCAR-5 ovarian; OVCAR-4 ovarian; SK-OV-3 ovarian; OVCAR-3 ovarian; HS 578T breast; NCI/ADR-RES ovarian; IGROV1 ovarian.
Assay in all cases: NCI-60 one-dose screen, 48 h (100 = growth as untreated, 0 = no growth, -100 = all killed)
Common to all, as to conditions: 10 µM

SMILES strings stand for the structures. Compounds without any hit were thinned out: in the full panel of roughly 83,000, 20% have a hit.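 Negative percent growth values reflect cell death: -40 means 40% of the cells present at the start died, and -100 means all died.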 Unmarked numbers belong to inactive results. Active and inactive are the calls of the source. Rule for the calls: active = growth percent below 10; inactive = the rest.

Consider `CCc1c(C(=O)NCc2c(O)ccc3cccc(O)c23)[nH]c(C)c1C(C)=O`, for which the growth was 30.5% in the test with SR leukemia; 15.3% with RPMI-8226 leukemia; 38.4% in the test on OVCAR-8 ovarian; 90.4% with OVCAR-5 ovarian; 27.6% in the test on OVCAR-4 ovarian; 62.2% in the test with SK-OV-3 ovarian. The growth with OVCAR-3 ovarian was 12.6%; with HS 578T breast it was 35%; in the test on NCI/ADR-RES ovarian, 29.2%.
With `CCOc1ccc(-n2cc(-c3ccc(N(C)C)cc3)[n+]3c2CCCCC3)cc1`, the growth is 27.3% in the test with SR leukemia; 6.41% (active) in the test with RPMI-8226 leukemia; 12.2% in the test on OVCAR-8 ovarian; 40% in the test on OVCAR-5 ovarian; 9.15% (active) in the test with OVCAR-4 ovarian; -5.85% (active) in the test with SK-OV-3 ovarian. In addition, the values for the growth in the test with OVCAR-3 ovarian, in the test with HS 578T breast and with NCI/ADR-RES ovarian were 21.8%, 28.5% and 92.8%, respectively.
As for `CCC1(C)OC(=O)NC1=O` (stereo not given), the growth in the test with SR leukemia was 115%; with RPMI-8226 leukemia, 96.6%; with OVCAR-8 ovarian, 105%; in the test with OVCAR-5 ovarian it was 97.1%; with OVCAR-4 ovarian, 112%; in the test with SK-OV-3 ovarian, 84%. Further, the figures for the growth in the test on OVCAR-3 ovarian, with HS 578T breast and with NCI/ADR-RES ovarian were 112%, 109% and 95.9%, respectively.
`O=C(Nc1cccc(Cl)c1)Nc1cc2ncncc2cc1OCc1cccc(F)c1`: the growth was -1.31% (active) with SR leukemia; -0.539% (active) in the test on RPMI-8226 leukemia; 3.52% (active) in the test with OVCAR-8 ovarian; 29.6% with OVCAR-5 ovarian; 22.4% in the test with OVCAR-4 ovarian; 19% in the test with IGROV1 ovarian. In addition, the growth with OVCAR-3 ovarian was 12.6%; with HS 578T breast, 45.9%; in the test with NCI/ADR-RES ovarian it was 13.6%.
For `COc1ccc(-n2nnc3c(sc4ccccc43)c2=O)cc1`, the growth in the test on SR leukemia is 51.1%; with RPMI-8226 leukemia it was 72%; with OVCAR-8 ovarian, 29.1%; in the test on OVCAR-5 ovarian it was 80.2%; in the test with OVCAR-4 ovarian, -46.9% (active); in the test on OVCAR-3 ovarian it was 24%. In addition, the growth is 21.4% in the test with HS 578T breast and 52.9% in the test on NCI/ADR-RES ovarian.
With `COC(=O)[C@]12CC[C@@H](C)[C@H](C)[C@@H]1C1=CC[C@@H]3[C@@]4(C)C/C(=N\O)[C@H](O)[C@@]5(C)COC(=C45)C[C@@]3(C)[C@]1(C)CC2`, the growth is -39.2% (active) in the test on SR leukemia; -41% (active) in the test on RPMI-8226 leukemia; -78.3% (active) in the test on OVCAR-8 ovarian; -75.4% (active) in the test on OVCAR-5 ovarian; -79.1% (active) in the test with OVCAR-4 ovarian; -58.4% (active) in the test with IGROV1 ovarian. Further, the growth is -98.1% (active) in the test on OVCAR-3 ovarian, -33.6% (active) in the test with HS 578T breast and -62.5% (active) with NCI/ADR-RES ovarian.
Regarding `CCCCC(CC#N)(CCC)CCC`, the growth in the test on SR leukemia is 93.6%; in the test with RPMI-8226 leukemia, 100%; in the test with OVCAR-8 ovarian, 104%; in the test on OVCAR-5 ovarian it was 104%; with SK-OV-3 ovarian, 94.8%; with IGROV1 ovarian, 102%. For the same molecule, the growth was 106% in the test with OVCAR-3 ovarian, 113% with HS 578T breast and 97.7% in the test on NCI/ADR-RES ovarian.
For `CN(C1c2ccccc2Oc2ccccc21)S(=O)(=O)c1cc(Cl)ccc1Cl`, the growth in the test with SR leukemia is 12.8%; with RPMI-8226 leukemia, 67.3%; in the test on OVCAR-8 ovarian, 65.8%; with OVCAR-5 ovarian, 84.4%; with SK-OV-3 ovarian, 54.5%; with IGROV1 ovarian, 53.8%. The growth in the test on OVCAR-3 ovarian was 19.4%; with HS 578T breast, 76.2%; in the test with NCI/ADR-RES ovarian, 51.9%.
Turning to `O=C(OCC1OC(n2cc(C(F)(F)F)c(=O)[nH]c2=O)CC1OC(=O)c1ccc([N+](=O)[O-])cc1)c1ccc([N+](=O)[O-])cc1` (stereo not given), the growth was 60.4% in the test on SR leukemia; 71.9% with RPMI-8226 leukemia; 66.8% with OVCAR-8 ovarian; 82.9% with OVCAR-5 ovarian; 88.2% in the test with OVCAR-4 ovarian; 82.3% in the test on IGROV1 ovarian. Also, the growth in the test on OVCAR-3 ovarian is 74.1%; in the test with HS 578T breast, 88.5%; in the test with NCI/ADR-RES ovarian, 88.7%.
With `CCc1ccc(-c2nnc(COc3ccc(-c4nc5ccccc5[nH]4)cc3OC)o2)cc1`, the growth in the test on SR leukemia is -8.81% (active); with RPMI-8226 leukemia, 52.1%; in the test on OVCAR-8 ovarian it was 40.9%; with OVCAR-5 ovarian, 96.6%; with OVCAR-4 ovarian, -36.2% (active); with IGROV1 ovarian, 53.6%. The results for the growth in the test with OVCAR-3 ovarian, in the test with HS 578T breast and in the test on NCI/ADR-RES ovarian were 4.63% (active), 14.4% and 69.2%, respectively.
For `COc1cc(C(=O)n2nc(N)c3c(C)cc(C)nc32)cc(OC)c1OC`, the growth in the test with SR leukemia is 13%; in the test on RPMI-8226 leukemia it was 59.6%; in the test on OVCAR-8 ovarian it was 84.4%; in the test with OVCAR-5 ovarian it was 118%; with OVCAR-4 ovarian, 92.8%; with IGROV1 ovarian, 86%. The growth in the test with OVCAR-3 ovarian was 69.3%; in the test on HS 578T breast, 83.2%; in the test with NCI/ADR-RES ovarian it was 60.8%.
For the molecule `Cc1cc(C)c(/C=C2\C(=O)Nc3ccc(NC(=O)CCCCCCC(=O)NO)cc32)[nH]1`, the growth in the test with SR leukemia was 22.1%; in the test on RPMI-8226 leukemia, 40.6%; in the test on OVCAR-8 ovarian, 17.7%; with OVCAR-5 ovarian, 15.9%; in the test on OVCAR-4 ovarian it was 50.5%; in the test with IGROV1 ovarian, 37.9%. Moreover, the growth with OVCAR-3 ovarian is 19.4%; with HS 578T breast, 21.6%; with NCI/ADR-RES ovarian, 92.1%.
As for `COC(=O)c1c(C)nc(Nc2nc3ccccc3s2)nc1-c1ccc(Cl)cc1Cl`, the growth was 99.4% with SR leukemia; 96.2% in the test with RPMI-8226 leukemia; 103% in the test on OVCAR-8 ovarian; 113% in the test with OVCAR-5 ovarian; 91.6% in the test on OVCAR-4 ovarian; 124% with IGROV1 ovarian. Besides, the growth in the test on OVCAR-3 ovarian was 92.2%; with HS 578T breast, 108%; in the test on NCI/ADR-RES ovarian it was 104%.
For the molecule `O=C(NC1CCCC1)c1ccc(N2CCC(NCc3cccc(C(F)(F)F)c3)CC2)cc1`, the growth was 0.0064% (active) with SR leukemia; 71.3% in the test on RPMI-8226 leukemia; 95.2% in the test on OVCAR-8 ovarian; 94.2% with OVCAR-5 ovarian; 98.4% in the test with SK-OV-3 ovarian; 94.1% in the test on IGROV1 ovarian. Further, the growth with OVCAR-3 ovarian was 90.4%; with HS 578T breast, 96.1%; in the test on NCI/ADR-RES ovarian it was 88.3%.
